# Assay outcomes from PubChem.
# Sm TGR block: blocks Schistosoma mansoni thioredoxin glutathione reductase; purified TGR, DTNB reduction, TNB absorbance 405 nm; Potency, µM (top dose mostly 114 µM), inactives show at the highest dose activity change, negative = inhibition, hits mostly inhibitors; actives 3% (n = 360,000); Q962Y6; note: % is set by controls: 0 for no effect and ±100 for the full control effect; nearly all actives have a fitted effect of over 60% in size
#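 Kinetic colorimetric format: TGR-catalysed, NADPH-driven DTNB reduction monitored via TNB absorbance. Enzyme dispensed at 20 nM; compound exposure 15 min at room temperature before reaction start.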
# SARS PLP yeast: inhibitors of SARS-CoV papain-like protease in yeast; S. cerevisiae expressing SARS-CoV PLpro, growth rescue; Potency, µM (titrated, usually from 32.9 µM), for inactives: at the top dose activity, positive = growth rescue, usual class: activators; actives 0.19% (n = 330,000); calls by dose curve; note: 0% is about no effect; nearly all actives have a fitted effect of over 55% in size
# Pf growth 48h: inhibits P. falciparum growth in the first generation, 48 h; P. falciparum luciferase growth in erythrocytes, 48 h; Potency, µM (series often up to 28.7 µM), for inactives: at the top dose activity change, negative = inhibition, most hits filed as inhibitors; actives 5.9% (n = 310,000); note: % is set by controls: 0 for no effect and ±100 for the full control effect
#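 In quantitative HTS format, infected erythrocytes bearing luciferase-reporter parasites were treated for a single generation at 37 C. Luminescence after adding detection reagent served as the growth measure.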
# Pf growth 96h: inhibits malaria parasite growth, 96 h. actives 6.9% (n = 320,000). Potency, µM (series often up to 28.7 µM), for the others: top-dose activity change, negative = inhibition, usual class: inhibitors. P. falciparum luciferase reporter growth, 96 h. AID 504834; note: % is set by controls: 0 for no effect and ±100 for the full control effect
#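 Infected RBCs, 2% Hct / 0.05% parasitemia final; luciferase-reporter P. falciparum; cpd 96 h, 37 C, 5% CO2; luciferase detection reagent; luminescence.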
# The depositor's hits bear a star; i = inactive; ? = inconclusive; / = no result shown; [ ] = another dose, or the depositor's remark. Only some compounds are listed: those with a hit (about 12% of all), similar ones and a draw of the others. Unless noted, calls come from the whole dose curve; as a rule, active = well fitted curve in the direction sought with a large enough effect; inconclusive = small, poorly fitted or top-dose-only effect, or another doubt; inactive = no such curve, though single readings can be large; an effect the other way counts as inactive or inconclusive. Potency is the fitted concentration of half-maximal effect.
SMILES,Sm TGR block,SARS PLP yeast,Pf growth 48h,Pf growth 96h
O=C(NCCSCc1c(F)cccc1Cl)C1CCN(S(=O)(=O)Cc2ccccc2)CC1,-6%,/,/,/
CCOC(=O)C1=C(CN2CCSCC2)NC(=O)NC1c1cc(C)ccc1C (stereo unspecified),-23%,1%,12µM*,-1%
COc1ccc(-c2cc(=O)c3cc(OCC(=O)OC(C)C)ccc3o2)cc1,3%,/,/,/
OC(COC(c1ccc(F)cc1)c1ccc(F)cc1)CN1CCc2ccccc2C1 (stereo unspecified),16%,6%,?,?
CCOc1ccc(N(CC(=O)N2CCN(c3ccccc3OC)CC2)S(=O)(=O)c2ccc(C)cc2)cc1,0%,-4%,?,12µM*
O=C(NCCCn1ccnc1)c1cc(C2CC2)on1,4%,1%,1%,10µM*
COc1ccc(OC)c(C2CC(c3ccccc3)=NN2C(=S)Nc2ccccc2)c1 (stereo unspecified),24%,-1%,2.3µM*,?
Cc1oc(-c2ccccc2Cl)nc1CS(=O)CC(=O)N1CCN(c2cccc(C(F)(F)F)c2)CC1 (stereo unspecified),-26%,/,/,/
O=C(O)CCCCCN1C(=O)/C(=C\c2cn(-c3ccccc3)nc2-c2cccs2)SC1=S,24%,-2%,?,?
O=C(Nc1cccc(C(=O)N2CCOCC2)c1)c1ccccc1,7%,2%,55%,5.2µM*
Cc1ccc(-n2c(=O)c3oc4ccccc4c3n(Cc3cccc(F)c3)c2=O)cc1C,0%,/,/,/
CC(=O)c1ccc(NC2=NS(=O)(=O)c3ccccc32)cc1,0%,/,/,/
COc1ccccc1C1C2=C(N=c3s/c(=C/c4cccc(OCC(=O)O)c4)c(=O)n31)c1ccccc1CC2 (stereo unspecified),-35%,-14%,10µM*,?
COc1ccccc1/C=C/CN1CCCC(CCC(=O)NCc2ccc(F)c(F)c2)C1 (stereo unspecified),0%,0%,?,72%
O=C1[C@H]2[C@@H](c3ccc(Cl)cc3)N3C(=O)N(c4cccc(Cl)c4)C(=O)[C@@]3(Cc3ccc(Cl)cc3)[C@H]2C(=O)N1C1CCCCC1,2%,1%,2.6µM*,?
C#CCOCCOCCOCCNc1nc(N2CCN(C(=O)CCCCCCCCCCNC(=O)Cn3cc(CCCCCN)nn3)CC2)nc(N2CCN(C(=O)CCCCCCCCCCNC(=O)[C@H]([C@@H](C)CC)n3cc(CCCCN=C(N)N)nn3)CC2)n1,?,-7%,2.1µM*,3.3µM*
CCOc1ccccc1CNC(=O)Cn1cc2c(n1)-c1c(oc(C(=O)N3CCCC3)c1C)CC2,-23%,/,/,/
CC(=O)Nc1ccc(Nc2ccc3cc(S(=O)(=O)N4CCCCC4)ccc3n2)cc1,-7%,/,/,/
COc1ccc(C(CC(=O)Nc2nccs2)C(C)C)cc1 (stereo unspecified),-14%,0%,?,13µM*
COc1ccc(CNCC(O)(c2ccccc2)c2ccc(Cl)cc2)cc1 (stereo unspecified),2%,-1%,2.3µM*,2.3µM*
CC1CCCCN1C(=O)CSc1nnc(-c2ccco2)o1 (stereo unspecified),0%,1%,123%,5.2µM*
Cc1ccc(C(=O)N/C(=C/c2ccco2)C(=O)NCCCn2ccnc2)cc1,-2%,13%,19%,?
CCOC(=O)c1sc(N2C(=O)c3oc4ccc(F)cc4c(=O)c3C2c2ccc(O)cc2)nc1C (stereo unspecified),8%,/,/,/
COc1cc(OC)cc(C(=O)N2CCC(c3ccncc3)CC2)c1,1%,/,/,/
COc1ccccc1-c1noc(CCC(=O)NC2CCCCC2)n1,10%,1%,-3%,6%
SMILES,Sm TGR block,SARS PLP yeast,Pf growth 48h,Pf growth 96h
Cc1ccc(S(=O)(=O)N2CCOCC2)cc1NC(=O)C1=NN(c2ccccc2)C(=O)CC1,-2%,-6%,?,?
Cc1cccc(/C=N/c2sc3c(c2C(=O)OC(C)(C)C)CCN(C)C3)c1O,-33%,7%,?,1.9µM*
CC1CCCCC1NC(=O)c1cc2c(=O)n3ccccc3nc2n1C (stereo unspecified),-1%,15%,0%,2.3µM*
COCCOC1CCN(Cc2cn(Cc3ccccc3)nc2-c2cc3ccccc3o2)CC1,1%[57.1 µM],0%,?,30%
COc1cccc(CNC(=O)C(Cc2ccccc2)NS(=O)(=O)c2ccc3c(c2)oc(=O)n3C)c1 (stereo unspecified),-4%,/,/,/
Cc1cccc(NC(=O)CSc2nnc(CNC(=O)c3ccc(S(=O)(=O)N(C)C)cc3)n2-c2ccc(F)cc2)c1,-17%,-6%,-14%,?
CC1(C)c2ccccc2N2CC(=O)NC21/C=C/c1ccco1 (stereo unspecified),7.9µM*,0%,?,?
Cc1ccc(NC(=O)c2ccc(S(=O)(=O)N3CCCCC3)cc2)cc1,8%,-5%,?,12µM*
CCOc1ccc(OCc2ccc(C(=O)NCc3ccncc3)o2)cc1,-1%,-1%,3%,-4%
CCn1cc(C(=O)NC2CC3CCC2C3)c(=O)c2ccc(C)nc21 (stereo unspecified),0%,-3%,-13%,5.2µM*
CCCSc1ccc([C@@H]2[C@@H]3C(=O)N(C)C(=O)[C@@H]3[C@]3(C(=O)OC)CCCCN23)cc1OC,?,-2%,13µM*,?
CSc1ccccc1C(=O)Nc1cc2c(cc1C(=O)O)OCCCO2,3%,1%,1%,-1%
CC(=O)c1cccc(Nc2nn(-c3ccc(OC(F)(F)F)cc3)nc2C(C)=O)c1,12%,/,/,/
CC1(C)CC(=O)C(C(C#Cc2ccccc2)C2=C(O)CC(C)(C)CC2=O)=C(O)C1,4µM*,1%,24%,11%
COc1ccc(CNC(=O)CN2C(=O)COc3ccc(S(=O)(=O)N4CCCCCC4)cc32)cc1,0%,/,/,/
O=C1N(Cc2cccc(Cl)c2)C[C@@H]2C[C@@H](c3cccn3-c3ccccn3)N3CCC[C@@]123,-32%,-1%,12µM*,?
CCCCC1(COC(=O)CCC(=O)O)C(=O)N(c2ccccc2)N(c2ccccc2)C1=O,-15%,/,?,1%
CCCCN1CC(COc2ccccc2)OC1=O (stereo unspecified),10%,1%,2%,2.9µM*
Cc1oc(-c2ccccc2F)nc1CS(=O)CC(=O)NC1CC1 (stereo unspecified),?,-5%,10%,14%
CCNC(=O)[C@@H]1CCCN1C(=O)[C@H](CCCN=C(N)N)NC(=O)[C@H](CC(C)C)NC(=O)[C@@H](Cc1c[nH]c2ccccc12)NC(=O)[C@H](Cc1ccc(O)cc1)NC(=O)[C@H](CO)NC(=O)[C@H](Cc1c[nH]c2ccccc12)NC(=O)[C@H](Cc1cnc[nH]1)NC(=O)[C@@H]1CCC(=O)N1,/,/,1.3µM*,1.5µM*
CC1Sc2ccc(C(=O)Nc3ccc(S(=O)(=O)N(C)C)cc3)cc2NC1=O (stereo unspecified),-1%,2%,?,?
CCOC(=O)c1sc(NC(=O)CCN2CCN(C)CC2)c(C(=O)OCC)c1C,-10%[57.1 µM],-1%,5%,8%
O=C(Cn1cc(C(F)(F)F)ccc1=O)NCC1CCCO1 (stereo unspecified),-7%,4%,-11%,-24%
COc1ccc(NC(=O)CSc2nc3ccc(OC)cc3[nH]2)cc1,1%,-1%,3%,34%
O=C(NCc1cccc(Cl)c1)C1CCCN(c2nn3cc(-c4ccc(F)cc4)nc3s2)C1 (stereo unspecified),1%,/,/,/
COc1ccc(S(=O)(=O)N2c3ccc(Cl)cc3[C@](O)(c3ccccc3Cl)[C@@H]2C(=O)N2CCC[C@H]2C(N)=O)cc1OC,/,/,?,9.5µM*
CCc1ccc(-c2cc(C)no2)cc1S(=O)(=O)NCCCN1CCN(c2ccccc2)CC1,18%,0%,13µM*,?
COC(=O)C1=C(CN2CCc3ccccc32)NC(=O)NC1c1cc(C)ccc1C (stereo unspecified),-30%,-7%,10µM*,/
Cc1nc2nc(SCC(=O)NCCCN3CCOCC3)nn2c(C)c1Cc1ccccc1,-7%,-2%,?,3.3µM*
Cc1cc(C)cc(NC(=O)CSc2nnc(COc3ccccc3Cl)o2)c1,11%,/,/,/
